Laboratory results taken from PubChem BioAssay (NCI).
About 83,000 compounds went through this panel and 20% of them were active in at least one assay; those are over-represented in the sample as a whole.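 Method: cells in 96-well plates; compound added at one concentration; 48 h incubation; percent growth measured; values under 10 scored active.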 The source made the active and inactive calls.

Tests used:
Test in all cases: NCI-60 one-dose screen, 48 h (100 = growth as untreated, 0 = no growth, -100 = all killed)
Conditions in all cases: 10 µM unless noted
[1] = test system: NCI-H23 lung
[2] = test system: NCI-H226 lung
[3] = test system: NCI-H322M lung
[4] = test system: HOP-62 NSCLC
[5] = test system: NCI-H460 lung
[6] = test system: HOP-92 NSCLC
[7] = test system: A549/ATCC NSCLC
[8] = test system: 786-0 renal
[9] = test system: COLO 205 colon
[10] = test system: NCI-H522 lung

Measured: growth

Nc1ccc(Nc2nccc(-c3ccc4ccccc4c3)n2)cc1
inactive: [1] 41.2% | [2] 64% | [3] 64.5% | [4] 44.2% | [5] 17.8% | [6] 65.1% | [7] 25.5% | [8] 58.7% | [9] 49.4%

COc1ccc(C(=O)/C=C/c2c(Cl)c3c(c(OC)c2Cl)OCC(=O)N3)cc1
inactive: [1] 43.1% | [2] 62.9% | [3] 79.8% | [4] 21% | [5] 12% | [6] 74.5% | [7] 61.1% | [8] 58.2% | [9] 62.1%

CN1CCOCCOCCOc2ccccc2NC(=O)c2nc(cnc2N)-c2ccc(cc2)S1(=O)=O
inactive: [1] 34.5% | [2] 101% | [3] 36.8% | [4] 92.4% | [5] 34.3% | [6] 95.5% | [10] 43.9% | [8] 18% | [9] 27.9%

CCOC(=O)C(Cc1cc(I)c(O)c(I)c1)NC(=O)c1ccccc1 (centres undefined)
inactive: [1] 102% | [2] 93.1% | [3] 101% | [4] 78.8% | [5] 104% | [7] 83.8% | [8] 97.6% | [9] 108%
active: [6] -14.2%

Oc1c(Cl)cc(Cl)cc1CNc1nccnn1
inactive: [1] 102% | [2] 92% | [3] 99.3% | [4] 103% | [5] 109% | [6] 101% | [7] 102% | [8] 111% | [9] 100%

COc1cc(NCCCCCN=C(N)NC(N)=NC(C)C)c2ncccc2c1
inactive: [2] 71.2% | [4] 57% | [5] 55.7% | [6] 32.5% | [8] 92.3%
active: [1] -37.5% | [10] -16.1% | [9] -30.3%

CN1CCN(Cc2ccc(NC(=O)c3cncc(C#Cc4cnc(N)c5cccnc45)c3)cc2C(F)(F)F)CC1
inactive: [1] 11.4% | [10] 28.4% | [7] 29% | [8] 32.8%
active: [2] -18.6% | [4] -0.449% | [5] 7.81% | [6] -26.2% | [9] -20.5%

C/C(Cc1ccc(Cl)cc1)=C(\c1ccc(OCCN2CCCCCC2)cc1)c1ccc(OC(=O)Cc2ccccc2)cc1
active: [9] -45.1%
inactive: [1] 71.3% | [2] 84.1% | [3] 67.3% | [4] 85.7% | [5] 18.2% | [6] 48.4% | [8] 65%

CCOC(=O)CC(C)=N
inactive: [1] 118% | [2] 106% | [4] 107% | [5] 109% | [6] 99.4% | [10] 92% | [7] 101% | [8] 103% | [9] 108%

CCOC(=O)c1c2c(n3ccc(NC(=O)CCN4CCCCC4)cc13)C(=O)c1ncccc1C2=O
inactive: [2] 73.8% | [6] 78.5% | [8] 19.4%
active: [1] -55.2% | [4] -74.5% | [5] -35.9% | [10] 5.07% | [7] -70.1% | [9] -71.8%

COc1cccc(NC(=O)c2sc3nc4c(cc3c2N)CN(Cc2ccccc2)CC4)c1
inactive: [1] 81.2% | [2] 57.2% | [4] 31.4% | [5] 45.6% | [6] 42.1% | [7] 62.1% | [8] 37.2% | [9] 78.6%

CCCCCCCCCCCCCCCCCCNC(=O)[C@H]1CSC(c2ccc(OC)c(F)c2)N1 (some centres undefined)
active: [2] -68% | [4] -82.9% | [5] -67.8%
inactive: [1] 36.9% | [6] 37.8% | [10] 56.7% | [7] 20.9% | [8] 22.8% | [9] 102%

CS(=O)(=O)c1ccc(-c2cnc3ccc(-c4cccc(S(C)(=O)=O)c4)nn23)cc1
inactive: [1] 44% | [2] 65.1% | [3] 32.8% | [4] 59.2% | [5] 21.4% | [6] 16% | [9] 46.2%

CCOC(=O)c1cnc2ccc(OC)cc2c1Nc1cccc(S(=O)(=O)NC)c1
inactive: [1] 91.8% | [2] 108% | [4] 99.6% | [5] 114% | [6] 112% | [10] 99.8% | [7] 103% | [8] 77.1% | [9] 134%

Fc1ccc(Cc2ccc(F)cc2)cc1
inactive: [1] 102% | [2] 99.9% | [4] 106% | [5] 108% | [6] 100% | [10] 90% | [7] 103% | [8] 107% | [9] 108%

CSc1ccc(N=C=C(c2ccccc2)c2ccccc2)cc1
inactive: [1] 99% | [2] 95.7% | [4] 96.1% | [5] 102% | [6] 85.4% | [7] 78.4% | [8] 95.6% | [9] 107%

CCOC(=O)c1c2c(n3ccc(NC(=O)CCN4CCOCC4)cc13)C(=O)c1ncccc1C2=O
active: [10] -20.5%
inactive: [1] 16.7% | [2] 78.5% | [4] 39.9% | [5] 11.1% | [6] 45.1% | [8] 51.8% | [9] 37.9%

Cc1cc(N/N=C/c2nc(-c3ccc(Cl)cc3)oc2C)c2cc(Cl)ccc2n1
inactive: [1] 111% | [2] 98.4% | [4] 103% | [6] 69.5% | [7] 21.9% | [9] 83.7%
active: [5] -62.5% | [10] -1.87% | [8] -39.8%

Nc1c(C(=O)Nc2cccc3c2OCCO3)sc2nc3c(cc12)CN(Cc1ccccc1)CC3
inactive: [1] 85.4% | [2] 82.5% | [4] 72.5% | [5] 53.4% | [6] 83.4% | [10] 29.3% | [7] 79.3% | [8] 87.1% | [9] 90.9%

Clc1ccc(-c2nnc(COc3ccccc3Cl)o2)cc1
inactive: [1] 80.6% | [2] 93.8% | [4] 61.3% | [5] 82.9% | [6] 49.2% | [10] 70.9% | [7] 58.3% | [8] 23.3% | [9] 90.8%

COc1cccc(-c2nc3sccn3c2-c2ccnc(NCCCNS(=O)(=O)c3ccccc3)c2)c1
inactive: [1] 29.1% | [3] 69.4% | [4] 62.2% | [5] 38.3% | [6] 42% | [10] 27.9% | [7] 29% | [8] 59.5% | [9] 37.7%

O=S(=O)(NCCCNc1cc(-c2cn(-c3ccccc3)nc2-c2cccc(O)c2)ccn1)c1ccccc1
active: [9] -12.1%
inactive: [1] 65.9% | [2] 41.9% | [4] 77.3% | [5] 39% | [6] 45.2% | [10] 52.5% | [7] 35.8% | [8] 13.1%

O=C(C[C@@H](C(=O)NCc1cccc(C(F)(F)F)c1)N1C(=O)[C@@H](N2C(=O)OC[C@@H]2c2ccccc2)[C@H]1/C=C/c1ccccc1)NC1CCN(Cc2ccccc2)CC1
inactive: [1] 36.2% | [2] 88.6% | [4] 72.7% | [5] 13.1% | [6] 76.7% | [10] 33.8% | [7] 53.5% | [8] 76.3% | [9] 45.7%

O=C(Cn1cc(CN2C(=O)c3ccccc3S2(=O)=O)nn1)Nc1ccc([N+](=O)[O-])cc1Cl
inactive: [1] 90% | [2] 91.8% | [4] 101% | [5] 102% | [6] 107% | [10] 101% | [7] 106% | [8] 105% | [9] 103%

COc1cc(C#N)cc(OC)c1OCCN(CCOc1c(OC)cc(C#N)cc1OC)S(=O)(=O)c1ccc(C)cc1
inactive: [1] 96% | [2] 104% | [4] 100% | [5] 112% | [6] 88.5% | [10] 95.1% | [7] 100% | [8] 92.7% | [9] 113%

O=C(Nc1ccc(CN2CCOCC2)cc1)c1[nH]ncc1Nc1ncnc2sccc12
inactive: [2] 15.5% | [4] 20.1% | [6] 22.9% | [7] 13.6%
active: [1] -3.72% | [5] 3.28% | [10] 7.15% | [9] -34.9%

CC[C@H](Nc1ncnc(N)c1C(N)=O)c1nc2cccc(NCc3ccc(C(=O)NO)cc3)c2c(=O)n1-c1ccccc1
inactive: [1] 91.7% | [2] 102% | [4] 78% | [5] 79.5% | [6] 21.5% | [10] 35.9% | [7] 98.2% | [8] 90.3% | [9] 78.3%

COc1cccc(/C=C2/C(=O)N(Cc3ccco3)SC2=S)c1OC
inactive: [1] 108% | [2] 101% | [4] 105% | [5] 102% | [6] 93% | [10] 83.7% | [7] 100% | [8] 101% | [9] 111%

C=C1CCC2C3(C)COC(c4ccc(SC)cc4)OC3CCC2(C)C1C/C=C1/C(=O)OCC1O (centres undefined)
inactive: [1] 44.9% | [2] 48.7% | [4] 107% | [5] 81.8% | [6] 81.7% | [10] 73.3% | [7] 83.6% | [8] 78.4% | [9] 72.3%

CN1CCN(Cc2ccc(NC(=O)c3[nH]ncc3Nc3ccnc4ccsc34)cc2)CC1
active: [2] 5.11% | [5] 8.74%
inactive: [1] 15.4% | [4] 40.4% | [6] 76.2% | [10] 47.2% | [7] 24.1% | [9] 18.9%

CCN(CC)c1ccc(CNc2cc(C)nc3ccc(OC)cc23)cc1
inactive: [1] 21.2% | [2] 75.8% | [4] 102% | [6] 20.7% | [8] 73.7%
active: [3] -5.55% | [5] -39.4% | [9] -75.2%
